These results are taken from PubChem BioAssay.

The first experiment can be described thus: inhibitors of polyQ protein aggregation (AID 1604). The following applies: polyglutamine-induced protein aggregation inhibition assay; stronger effect = higher value; tested at 2.5 µM.
`N=c1nc(N2CCCCC2)cc(N)n1O`: the inhibition of aggregation was determined as 22.5%.

In the case of `CC(C)NCC(O)COc1cccc2[nH]ccc12` (configuration not stated), the inhibition of aggregation came to 83.3%.

`CCn1cc(C(=O)O)c(=O)c2ccc(C)nc21` displayed an inhibition of aggregation of 54.5%.

On to `CN(C)C(=O)C(CCN1CCC(O)(c2ccc(Cl)cc2)CC1)(c1ccccc1)c1ccccc1`, for which the inhibition of aggregation is 7.94%.

`Cc1cc(NS(=O)(=O)c2ccc(N)cc2)no1` showed an inhibition of aggregation of 58.6%.

With `CCCC(CCC)C(=O)O`, the inhibition of aggregation worked out at 40.9%.

As to `O=C1CN(/N=C/c2ccc([N+](=O)[O-])o2)C(=O)N1`, the inhibition of aggregation was 41.5%.

`COc1cc(Cc2cnc(N)nc2N)cc(OC)c1OC` showed an inhibition of aggregation of 83.3%.

Molecule `COC(=O)C1=C(C)NC(C)=C(C(=O)OCCN(C)Cc2ccccc2)C1c1cccc([N+](=O)[O-])c1` (configuration not stated) showed an inhibition of aggregation of 11.1%.

In the case of `O=C(CCCN1CCC(O)(c2ccc(Cl)cc2)CC1)c1ccc(F)cc1`, the inhibition of aggregation stood at 81.4%.

Turning to `CC12CCC(CC1)C(C)(C)O2`, the inhibition of aggregation turned out to be 71.8%.

Molecule `CC(C)(C)NCC(O)c1ccc(O)c(CO)c1` (configuration not stated) displayed an inhibition of aggregation of 25%.

For `COc1ccc2cc([C@H](C)C(=O)O)ccc2c1`, the inhibition of aggregation was found to be 74%.

In the case of `COc1c2occc2cc2ccc(=O)oc12`, the inhibition of aggregation amounted to 72.4%.

For the molecule `CN/C(=C\[N+](=O)[O-])NCCSCc1ccc(CN(C)C)o1`, the inhibition of aggregation worked out at 71.9%.

`CNCCCN1c2ccccc2CCc2ccccc21` returned an inhibition of aggregation of 7.32%.

As to `CN1C(=O)CC[C@H]1c1cccnc1`, the inhibition of aggregation is 72.2%.

Molecule `CCCC(=O)Nc1ccc(OCC(O)CNC(C)C)c(C(C)=O)c1` (configuration not stated) came in with an inhibition of aggregation of 0%.

In turn, `CC(C)OC(=O)C(C)(C)Oc1ccc(C(=O)c2ccc(Cl)cc2)cc1` showed an inhibition of aggregation of 59%.

Molecule `CC(C(=O)O)c1cccc(C(=O)c2ccccc2)c1` (configuration not stated) gave an inhibition of aggregation of 74.7%.

As to `CN1CCN(C2=Nc3cc(Cl)ccc3Nc3ccccc32)CC1`, the inhibition of aggregation stood at 65.4%.

In the case of `COC(=O)C1=C(C)NC(C)=C(C(=O)OC)C1c1ccccc1[N+](=O)[O-]`, the inhibition of aggregation is 15.2%.

A short description of a further experiment: enhancers of glutamate uptake in motor neurons, MN-1 cell line (AID 1612).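 Further: tested at 1 µM final; 0% = mean of DMSO vehicle wells on each plate; positive means more glutamate uptake than control and negative means less.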 Conditions: MN-1 motor neuron cells, stronger effect = higher value.
Take `N=c1nc(N2CCCCC2)cc(N)n1O`: the glutamate uptake change turned out to be 7.03%.

Regarding `CC(C)NCC(O)COc1cccc2[nH]ccc12` (configuration not stated), the glutamate uptake change came to 11.9%.

As to `CCn1cc(C(=O)O)c(=O)c2ccc(C)nc21`, the glutamate uptake change was -15.5%.

For `CN(C)C(=O)C(CCN1CCC(O)(c2ccc(Cl)cc2)CC1)(c1ccccc1)c1ccccc1`, the glutamate uptake change came out at 44.5%.

On to `Cc1cc(NS(=O)(=O)c2ccc(N)cc2)no1`, for which the glutamate uptake change was 12.1%.

`CCCC(CCC)C(=O)O`: the glutamate uptake change is -8.08%.

With `O=C1CN(/N=C/c2ccc([N+](=O)[O-])o2)C(=O)N1`, the glutamate uptake change worked out at 23.4%.

Take `COc1cc(Cc2cnc(N)nc2N)cc(OC)c1OC`: the glutamate uptake change was -5.77%.

Take `COC(=O)C1=C(C)NC(C)=C(C(=O)OCCN(C)Cc2ccccc2)C1c1cccc([N+](=O)[O-])c1` (configuration not stated): the glutamate uptake change was -14.8%.

With `O=C(CCCN1CCC(O)(c2ccc(Cl)cc2)CC1)c1ccc(F)cc1`, the glutamate uptake change was 6.85%.

On to `CC12CCC(CC1)C(C)(C)O2`, for which the glutamate uptake change was -6.04%.

Regarding `CC(C)(C)NCC(O)c1ccc(O)c(CO)c1` (configuration not stated), the glutamate uptake change is -8.12%.

Take `COc1ccc2cc([C@H](C)C(=O)O)ccc2c1`: the glutamate uptake change was 6.08%.

Turning to `COc1c2occc2cc2ccc(=O)oc12`, the glutamate uptake change is -3.48%.

Take `CN/C(=C\[N+](=O)[O-])NCCSCc1ccc(CN(C)C)o1`: the glutamate uptake change is -10.5%.

`CNCCCN1c2ccccc2CCc2ccccc21`: the glutamate uptake change stood at 12.7%.

As to `CN1C(=O)CC[C@H]1c1cccnc1`, the glutamate uptake change was 11.3%.

Take `CCCC(=O)Nc1ccc(OCC(O)CNC(C)C)c(C(C)=O)c1` (configuration not stated): the glutamate uptake change is -19.3%.

As to `CC(C)OC(=O)C(C)(C)Oc1ccc(C(=O)c2ccc(Cl)cc2)cc1`, the glutamate uptake change is -24.1%.

For the molecule `CC(C(=O)O)c1cccc(C(=O)c2ccccc2)c1` (configuration not stated), the glutamate uptake change was -7.92%.

In the case of `CN1CCN(C2=Nc3cc(Cl)ccc3Nc3ccccc32)CC1`, the glutamate uptake change was -8.51%.

As for `COC(=O)C1=C(C)NC(C)=C(C(=O)OC)C1c1ccccc1[N+](=O)[O-]`, the glutamate uptake change is -6.86%.

The nature of another experiment: reducers of polyQ inclusions in PC12 cells, cell-based, NGF-treated PC12, GFPQ80 (AID 1614).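 Further: lower means fewer inclusions and 0 means no inclusions at all.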 The following applies: PC12 NGF-treated GFP-polyQ80 inclusion reduction.
`N=c1nc(N2CCCCC2)cc(N)n1O`: the inclusion score was found to be 1.

As for `CC(C)NCC(O)COc1cccc2[nH]ccc12` (configuration not stated), the inclusion score was 2.

With `CCn1cc(C(=O)O)c(=O)c2ccc(C)nc21`, the inclusion score turned out to be 2.

For `Cc1cc(NS(=O)(=O)c2ccc(N)cc2)no1`, the inclusion score was found to be 2.

In the case of `CCCC(CCC)C(=O)O`, the inclusion score was 2.

For the molecule `O=C1CN(/N=C/c2ccc([N+](=O)[O-])o2)C(=O)N1`, the inclusion score was found to be 2.

Regarding `COc1cc(Cc2cnc(N)nc2N)cc(OC)c1OC`, the inclusion score was 2.

The molecule `CC12CCC(CC1)C(C)(C)O2` showed an inclusion score of 2.

The molecule `CC(C)(C)NCC(O)c1ccc(O)c(CO)c1` (configuration not stated) registered an inclusion score of 2.

The molecule `COc1ccc2cc([C@H](C)C(=O)O)ccc2c1` displayed an inclusion score of 2.

Molecule `COc1c2occc2cc2ccc(=O)oc12` displayed an inclusion score of 2.

In the case of `CN/C(=C\[N+](=O)[O-])NCCSCc1ccc(CN(C)C)o1`, the inclusion score worked out at 2.

For `CN1C(=O)CC[C@H]1c1cccnc1`, the inclusion score turned out to be 2.

`CCCC(=O)Nc1ccc(OCC(O)CNC(C)C)c(C(C)=O)c1` (configuration not stated) gave an inclusion score of 2.

Regarding `CC(C)OC(=O)C(C)(C)Oc1ccc(C(=O)c2ccc(Cl)cc2)cc1`, the inclusion score turned out to be 0.

With `CC(C(=O)O)c1cccc(C(=O)c2ccccc2)c1` (configuration not stated), the inclusion score was 2.

A further experiment is described as follows: suppressors of polyglutamine aggregation in yeast, 75Q-TubH (AID 1616). The following applies: S. cerevisiae 75Q-TubH polyglutamine aggregation suppression; stronger effect = higher value.
On to `N=c1nc(N2CCCCC2)cc(N)n1O`, for which the aggregation suppression score stood at 1.83.

`CC(C)NCC(O)COc1cccc2[nH]ccc12` (configuration not stated): the aggregation suppression score came out at 1.28.

In turn, `CCn1cc(C(=O)O)c(=O)c2ccc(C)nc21` gave an aggregation suppression score of 0.277.

Molecule `CN(C)C(=O)C(CCN1CCC(O)(c2ccc(Cl)cc2)CC1)(c1ccccc1)c1ccccc1` gave an aggregation suppression score of 1.13.

`Cc1cc(NS(=O)(=O)c2ccc(N)cc2)no1` showed an aggregation suppression score of 1.36.

`CCCC(CCC)C(=O)O` returned an aggregation suppression score of 0.716.

`O=C1CN(/N=C/c2ccc([N+](=O)[O-])o2)C(=O)N1` had an aggregation suppression score of 0.814.

Take `COc1cc(Cc2cnc(N)nc2N)cc(OC)c1OC`: the aggregation suppression score amounted to 1.24.

The molecule `COC(=O)C1=C(C)NC(C)=C(C(=O)OCCN(C)Cc2ccccc2)C1c1cccc([N+](=O)[O-])c1` (configuration not stated) showed an aggregation suppression score of 0.61.

As to `O=C(CCCN1CCC(O)(c2ccc(Cl)cc2)CC1)c1ccc(F)cc1`, the aggregation suppression score is 1.09.

Regarding `CC12CCC(CC1)C(C)(C)O2`, the aggregation suppression score worked out at 1.21.

`CC(C)(C)NCC(O)c1ccc(O)c(CO)c1` (configuration not stated) showed an aggregation suppression score of 0.989.

Regarding `COc1ccc2cc([C@H](C)C(=O)O)ccc2c1`, the aggregation suppression score worked out at 0.196.

`COc1c2occc2cc2ccc(=O)oc12` returned an aggregation suppression score of 0.937.

Consider `CN/C(=C\[N+](=O)[O-])NCCSCc1ccc(CN(C)C)o1`, for which the aggregation suppression score was 1.66.

The molecule `CNCCCN1c2ccccc2CCc2ccccc21` came in with an aggregation suppression score of 1.18.

With `CN1C(=O)CC[C@H]1c1cccnc1`, the aggregation suppression score worked out at 1.36.

Consider `CCCC(=O)Nc1ccc(OCC(O)CNC(C)C)c(C(C)=O)c1` (configuration not stated), for which the aggregation suppression score was determined as 1.28.

The molecule `CC(C)OC(=O)C(C)(C)Oc1ccc(C(=O)c2ccc(Cl)cc2)cc1` came in with an aggregation suppression score of 0.0671.

The molecule `CC(C(=O)O)c1cccc(C(=O)c2ccccc2)c1` (configuration not stated) came in with an aggregation suppression score of 0.564.

As to `CN1CCN(C2=Nc3cc(Cl)ccc3Nc3ccccc32)CC1`, the aggregation suppression score amounted to 1.14.

Take `COC(=O)C1=C(C)NC(C)=C(C(=O)OC)C1c1ccccc1[N+](=O)[O-]`: the aggregation suppression score amounted to 0.369.
